Assay results: the supplement of paper PMC8975748
Structures can show the parent of a compound that is named as a salt.

System: Saccharomyces cerevisiae BY4741 SeMeCo community
Assay: z-score of subpopulation abundance vs DMSO median, subpopulation auxotrophic for HLU; higher = larger share of this subpopulation than in DMSO controls
Settings: 10 µM; 24 h; SM minimal medium; subpopulation (auxotrophy): HLU
Description: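 Fluorescent four-plasmid SeMeCo (self-establishing metabolically cooperating S. cerevisiae BY4741 community; plasmids pH-mRuby2, pL-mWasabi, pU-eCFP, pM-TagRFP657) was grown 24 h in minimal SM medium with each Selleck FDA-approved drug at 10 µM in 384-well plates. Cells were fixed and imaged by high-content confocal microscopy. For each auxotrophic subpopulation (and the prototroph), a z-score gives the deviation from the DMSO vehicle-control population median.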

SMILES	z-score of subpopulation abundance
C[N+](C)(C)CCCCCCCCCC[N+](C)(C)C [Decamethonium Bromide]	0
CN1c2ccccc2C(NCCCCCCC(=O)O)c2ccc(Cl)cc2S1(=O)=O (stereo not given) [Tianeptine sodium]	-0.23
Nc1ccncc1 [4-Aminopyridine]	0.05
CCOC(=O)Nc1ccc(NCc2ccc(F)cc2)cc1N [Retigabine 2HCl]	-0.42
C[C@@H]1CC[C@H]2[C@@H](C)C(=O)O[C@@H]3O[C@@]4(C)CC[C@@H]1[C@]32OO4 [Artemisinin]	-0.05
CC(C)(O)C(Cl)(Cl)Cl [Chlorobutanol]	0.97
C=CC[C@]1(O)CC[C@H]2[C@@H]3CCC4=CC(=O)CCC4=C3C=C[C@@]21C [Altrenogest]	0.03
Oc1cccc2cccnc12 [8-Hydroxyquinoline]	-0.85
CN1[C@@H]2C[C@@H](OC(=O)[C@H](CO)c3ccccc3)C[C@H]1[C@@H]1O[C@@H]12 [Scopolamine HBr trihydrate]	-0.91
COC(=O)C1=CCCN(C)C1 [Arecoline HBr]	0.06
C[N+]1(C)[C@@H]2C[C@@H](OC(=O)[C@H](CO)c3ccccc3)C[C@H]1[C@@H]1O[C@@H]12 [Methscopolamine]	0.5
C=CCN1C[C@H](C(=O)N(CCCN(C)C)C(=O)NCC)C[C@@H]2c3cccc4[nH]cc(c34)C[C@H]21 [Cabergoline]	-0.08
CC(=O)OCC1=C(C(=O)O)N2C(=O)C(N)C2SC1 (stereo not given) [7-Aminocephalosporanic acid]	-0.25
C#C[C@]1(O)C=C[C@H]2[C@@H]3CCC4=CC(=O)CC[C@@H]4[C@H]3CC[C@@]21CC [Gestodene]	0.11
CCN(C)C(=O)Oc1cccc([C@H](C)N(C)C)c1 [Rivastigmine Tartrate]	-0.41
CN(C)[C@@H]1C(=O)C(C(N)=O)=C(O)[C@@]2(O)C(=O)C3=C(O)c4c(O)ccc(Cl)c4[C@@](C)(O)[C@H]3C[C@@H]12 [Chlortetracycline HCl]	-0.5
CC1(C)SC2C(N)C(=O)N2C1C(=O)O (stereo not given) [6-Aminopenicillanic acid]	-0.15
O=C(O[C@H]1C[C@H]2CC[C@@H](C1)[N+]21CCCC1)C(O)(c1ccccc1)c1ccccc1 [Trospium chloride]	-0.58
COc1cc2c(cc1OC)C1CC(=O)C(CC(C)C)CN1CC2 (stereo not given) [Tetrabenazine (Xenazine)]	-0.31
O=c1[nH]c2ccccc2n1CCCN1CCC(n2c(=O)[nH]c3cc(Cl)ccc32)CC1 [Domperidone]	1.05

SMILES	z-score of subpopulation abundance
CCCN1C[C@H](CSC)C[C@@H]2c3cccc4[nH]cc(c34)C[C@H]21 [Pergolide Mesylate]	-0.75
COc1ccc2c(c1)[C@]13CCCC[C@@H]1[C@H](C2)N(C)CC3 [Dextromethorphan hydrobromide hydrate]	-0.08
CCC1=C[C@H]2CN3CCc4c([nH]c5ccccc45)[C@](C(=O)OC)(C2)[C@H]13 [Catharanthine]	-0.62
Cc1cc(O)ccc1Cl [Chlorocresol]	-0.87
CCCCCCCCCCCCCCCC[n+]1ccccc1 [Cetylpyridinium Chloride]	9.76
CCOC(=O)Nc1ccc(NCc2ccc(F)cc2)cc1N [Retigabine]	0.77
N[C@@H]1C[C@H]1c1ccccc1 [Tranylcypromine (2-PCPA) HCl]	0.05
Cn1cc(C2=C(c3cn(C4CCN(Cc5ccccn5)CC4)c4ccccc34)C(=O)NC2=O)c2ccccc21	0.26
COc1ccc(C(CN(C)C)C2(O)CCCCC2)cc1 (stereo not given) [Venlafaxine]	-0.41
NCCc1c[nH]c2ccc(O)cc12 [Serotonin HCl]	-0.94
CCN1CC2(OC(=O)c3ccccc3NC(C)=O)CCC(OC)C34C1C(CC23)C1(O)CC(OC)C2CC4C1(O)C2OC (stereo not given) [Lappaconitine]	-0.47
CN[C@@H]1[C@@H](O)[C@@H](O[C@@H]2[C@@H](O)[C@H](O[C@H]3O[C@H]([C@@H](C)O)[C@@H](O)[C@H](O)[C@H]3N)[C@@H](N)C[C@H]2N)OC[C@]1(C)O [Geneticin (G418 Sulfate)]	0.77
O=c1cccc2n1C[C@@H]1CNC[C@H]2C1 [Cytisine]	-0.22
C[N+]12CCC(CC1)C(OC(=O)C(O)(c1ccccc1)c1ccccc1)C2 (stereo not given) [Clidinium Bromide]	-0.31
CN(C)[C@@H]1C(=O)C(C(N)=O)=C(O)[C@@]2(O)C(=O)C3=C(O)c4c(O)cccc4[C@@](C)(O)[C@H]3[C@H](O)[C@@H]12 [Oxytetracycline (Terramycin)]	0.16
COc1ccc(C=O)cc1 [p-Anisaldehyde]	-0.91
CN(C)[C@@H]1C(=O)C(C(N)=O)=C(O)[C@@]2(O)C(=O)C3=C(O)c4c(O)cccc4[C@@](C)(O)[C@H]3[C@H](O)[C@@H]12 [Oxytetracycline Dihydrate]	0.15
NC(=O)CN1CCCC1=O [Piracetam]	1.5
CC[N+](C)(CC)CCOC(=O)C(O)(c1ccccc1)c1ccccc1 [Methylbenactyzine Bromide]	-0.28
CN[C@@H]1[C@@H](O)[C@@H](O[C@@H]2[C@@H](O)[C@H](O[C@H]3O[C@H](CN)CC[C@H]3N)[C@@H](N)C[C@H]2N)OC[C@]1(C)O.CN[C@@H]1[C@@H](O)[C@@H](O[C@@H]2[C@@H](O)[C@H](O[C@H]3O[C@H]([C@@H](C)N)CC[C@H]3N)[C@@H](N)C[C@H]2N)OC[C@]1(C)O.CN[C@@H]1[C@@H](O)[C@@H](O[C@@H]2[C@@H](O)[C@H](O[C@H]3O[C@H]([C@@H](C)NC)CC[C@H]3N)[C@@H](N)C[C@H]2N)OC[C@]1(C)O [Gentamicin Sulfate]	-0.42
